The full data set covers some 7,900 targets. This sample favours those with a hit. About 0.6% of all pairs of compound and target were hits.

Chain of UniProt Q969G3 (Q969G3 whole entry, looked up): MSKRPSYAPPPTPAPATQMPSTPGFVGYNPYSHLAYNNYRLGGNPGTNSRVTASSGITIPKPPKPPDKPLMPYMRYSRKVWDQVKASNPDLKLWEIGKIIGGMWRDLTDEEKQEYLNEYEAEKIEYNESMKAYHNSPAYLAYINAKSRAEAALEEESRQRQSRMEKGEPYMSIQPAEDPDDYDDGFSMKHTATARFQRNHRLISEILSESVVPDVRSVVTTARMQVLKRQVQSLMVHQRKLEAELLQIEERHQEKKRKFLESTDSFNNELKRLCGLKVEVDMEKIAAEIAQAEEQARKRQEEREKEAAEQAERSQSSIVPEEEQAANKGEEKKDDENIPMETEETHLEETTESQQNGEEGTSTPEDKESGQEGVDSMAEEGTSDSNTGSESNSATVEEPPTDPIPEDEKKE
Chain of UniProt Q9NZD8 (Q9NZD8 whole entry, looked up): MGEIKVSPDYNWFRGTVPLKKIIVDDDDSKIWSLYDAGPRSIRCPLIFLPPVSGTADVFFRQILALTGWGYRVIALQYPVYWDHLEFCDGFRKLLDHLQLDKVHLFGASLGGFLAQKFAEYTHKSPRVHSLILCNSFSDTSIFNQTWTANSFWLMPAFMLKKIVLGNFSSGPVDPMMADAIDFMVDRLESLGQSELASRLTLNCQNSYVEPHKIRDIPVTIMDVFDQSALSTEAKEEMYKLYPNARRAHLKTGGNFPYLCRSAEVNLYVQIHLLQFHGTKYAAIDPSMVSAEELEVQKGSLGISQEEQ
Chain of UniProt P30626 (P30626 whole entry, looked up): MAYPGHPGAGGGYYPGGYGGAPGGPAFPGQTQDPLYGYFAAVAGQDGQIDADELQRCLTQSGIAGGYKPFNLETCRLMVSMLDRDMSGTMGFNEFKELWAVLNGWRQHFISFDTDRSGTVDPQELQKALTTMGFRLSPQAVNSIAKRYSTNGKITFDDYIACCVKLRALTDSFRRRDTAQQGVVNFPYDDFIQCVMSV
Chain of UniProt Q8IY18 (Q8IY18 whole entry, looked up): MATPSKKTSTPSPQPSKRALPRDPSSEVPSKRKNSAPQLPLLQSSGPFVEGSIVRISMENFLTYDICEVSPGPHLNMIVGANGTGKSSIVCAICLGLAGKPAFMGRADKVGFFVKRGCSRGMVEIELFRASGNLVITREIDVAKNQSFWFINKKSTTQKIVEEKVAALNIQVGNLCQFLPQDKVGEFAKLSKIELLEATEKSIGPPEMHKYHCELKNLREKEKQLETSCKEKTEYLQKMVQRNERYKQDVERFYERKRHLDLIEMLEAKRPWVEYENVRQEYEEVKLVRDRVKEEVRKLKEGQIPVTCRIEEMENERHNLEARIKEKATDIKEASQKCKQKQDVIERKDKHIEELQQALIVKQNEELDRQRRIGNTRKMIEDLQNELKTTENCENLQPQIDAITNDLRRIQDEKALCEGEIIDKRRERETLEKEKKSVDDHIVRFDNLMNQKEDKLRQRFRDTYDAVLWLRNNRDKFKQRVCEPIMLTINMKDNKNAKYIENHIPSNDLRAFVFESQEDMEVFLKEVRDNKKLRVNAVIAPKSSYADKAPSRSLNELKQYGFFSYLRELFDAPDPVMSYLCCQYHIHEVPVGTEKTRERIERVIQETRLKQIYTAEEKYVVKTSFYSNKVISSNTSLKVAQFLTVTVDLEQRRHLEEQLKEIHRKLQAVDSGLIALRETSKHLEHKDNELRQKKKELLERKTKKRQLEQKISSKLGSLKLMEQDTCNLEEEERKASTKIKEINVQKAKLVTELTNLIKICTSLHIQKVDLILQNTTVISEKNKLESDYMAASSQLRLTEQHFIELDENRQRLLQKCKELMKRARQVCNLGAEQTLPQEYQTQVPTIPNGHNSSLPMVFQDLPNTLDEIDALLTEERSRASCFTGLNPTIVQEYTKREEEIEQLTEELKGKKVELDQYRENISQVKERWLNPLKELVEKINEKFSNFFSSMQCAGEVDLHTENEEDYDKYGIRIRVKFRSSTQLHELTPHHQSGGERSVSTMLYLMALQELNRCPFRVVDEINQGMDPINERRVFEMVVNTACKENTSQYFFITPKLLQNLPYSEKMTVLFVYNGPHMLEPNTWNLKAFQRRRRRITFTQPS
Chain of UniProt P56962 (P56962 whole entry, looked up): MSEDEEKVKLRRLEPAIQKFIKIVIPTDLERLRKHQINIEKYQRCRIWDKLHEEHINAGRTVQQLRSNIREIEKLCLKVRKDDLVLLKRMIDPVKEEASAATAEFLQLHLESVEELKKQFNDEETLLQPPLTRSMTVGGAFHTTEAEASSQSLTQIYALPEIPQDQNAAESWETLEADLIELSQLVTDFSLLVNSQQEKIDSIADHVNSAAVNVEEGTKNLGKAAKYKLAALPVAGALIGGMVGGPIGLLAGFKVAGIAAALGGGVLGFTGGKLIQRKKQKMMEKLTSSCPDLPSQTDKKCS
Chain of UniProt Q9H4L7 (Q9H4L7 whole entry, looked up): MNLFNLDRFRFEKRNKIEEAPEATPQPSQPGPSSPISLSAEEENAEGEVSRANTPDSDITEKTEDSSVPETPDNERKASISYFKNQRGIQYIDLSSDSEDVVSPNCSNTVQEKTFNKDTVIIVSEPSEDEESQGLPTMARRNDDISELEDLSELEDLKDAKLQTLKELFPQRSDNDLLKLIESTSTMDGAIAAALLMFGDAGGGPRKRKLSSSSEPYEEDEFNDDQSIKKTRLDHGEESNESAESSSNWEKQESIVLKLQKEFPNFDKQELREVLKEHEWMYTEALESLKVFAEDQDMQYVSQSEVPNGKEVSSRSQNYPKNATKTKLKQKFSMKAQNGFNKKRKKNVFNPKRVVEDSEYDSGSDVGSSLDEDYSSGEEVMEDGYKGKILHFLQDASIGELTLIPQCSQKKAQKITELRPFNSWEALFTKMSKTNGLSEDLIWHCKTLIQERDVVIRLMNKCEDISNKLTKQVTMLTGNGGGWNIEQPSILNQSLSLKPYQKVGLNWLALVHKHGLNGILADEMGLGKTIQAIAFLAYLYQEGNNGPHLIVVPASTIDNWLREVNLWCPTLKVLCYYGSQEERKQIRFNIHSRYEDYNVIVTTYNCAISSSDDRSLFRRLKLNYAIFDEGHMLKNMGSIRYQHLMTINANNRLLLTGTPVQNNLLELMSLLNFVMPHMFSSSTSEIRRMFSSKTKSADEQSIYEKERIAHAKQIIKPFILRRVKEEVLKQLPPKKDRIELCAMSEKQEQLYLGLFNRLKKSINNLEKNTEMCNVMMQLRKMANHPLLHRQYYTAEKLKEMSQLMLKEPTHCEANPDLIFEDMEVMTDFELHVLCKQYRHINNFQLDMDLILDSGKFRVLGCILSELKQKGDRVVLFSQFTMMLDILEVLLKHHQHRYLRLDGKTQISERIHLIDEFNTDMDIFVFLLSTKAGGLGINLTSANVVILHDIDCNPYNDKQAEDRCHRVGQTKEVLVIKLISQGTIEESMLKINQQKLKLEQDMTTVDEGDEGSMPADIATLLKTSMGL
Chain of UniProt Q99523 (Q99523 whole entry, looked up): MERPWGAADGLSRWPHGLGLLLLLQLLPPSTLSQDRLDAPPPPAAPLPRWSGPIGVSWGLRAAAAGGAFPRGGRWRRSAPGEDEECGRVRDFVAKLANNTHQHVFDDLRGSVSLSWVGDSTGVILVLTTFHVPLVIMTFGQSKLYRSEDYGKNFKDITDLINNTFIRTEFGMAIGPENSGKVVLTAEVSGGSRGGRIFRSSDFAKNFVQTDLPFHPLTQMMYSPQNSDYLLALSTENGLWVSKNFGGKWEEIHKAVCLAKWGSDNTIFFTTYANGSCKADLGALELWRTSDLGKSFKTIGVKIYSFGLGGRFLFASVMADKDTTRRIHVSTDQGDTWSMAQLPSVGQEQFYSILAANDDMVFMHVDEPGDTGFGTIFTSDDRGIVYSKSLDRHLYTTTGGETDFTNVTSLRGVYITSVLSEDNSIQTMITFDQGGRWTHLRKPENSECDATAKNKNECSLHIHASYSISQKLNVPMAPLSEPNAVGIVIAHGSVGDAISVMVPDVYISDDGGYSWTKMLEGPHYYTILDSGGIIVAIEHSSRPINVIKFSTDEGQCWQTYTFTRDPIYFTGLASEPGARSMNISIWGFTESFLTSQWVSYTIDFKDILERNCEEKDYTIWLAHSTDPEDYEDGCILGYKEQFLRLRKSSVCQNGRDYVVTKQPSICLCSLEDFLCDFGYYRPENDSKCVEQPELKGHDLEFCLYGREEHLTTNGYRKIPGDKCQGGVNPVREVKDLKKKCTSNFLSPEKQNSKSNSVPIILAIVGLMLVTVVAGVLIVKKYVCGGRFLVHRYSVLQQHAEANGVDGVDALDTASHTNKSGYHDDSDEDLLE
Chain of UniProt P05455 (P05455 whole entry, looked up): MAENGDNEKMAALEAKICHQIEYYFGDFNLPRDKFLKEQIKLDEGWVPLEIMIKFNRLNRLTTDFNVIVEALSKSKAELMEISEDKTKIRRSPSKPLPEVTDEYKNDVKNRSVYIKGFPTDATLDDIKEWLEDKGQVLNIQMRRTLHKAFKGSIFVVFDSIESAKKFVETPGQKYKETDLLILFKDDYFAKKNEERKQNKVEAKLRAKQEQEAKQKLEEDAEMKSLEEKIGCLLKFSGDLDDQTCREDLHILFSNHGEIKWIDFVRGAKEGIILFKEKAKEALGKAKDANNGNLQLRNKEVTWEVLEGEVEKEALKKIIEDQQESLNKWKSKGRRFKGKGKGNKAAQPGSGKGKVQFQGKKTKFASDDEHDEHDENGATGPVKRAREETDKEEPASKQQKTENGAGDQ
Chain of UniProt P04183 (P04183 whole entry, looked up): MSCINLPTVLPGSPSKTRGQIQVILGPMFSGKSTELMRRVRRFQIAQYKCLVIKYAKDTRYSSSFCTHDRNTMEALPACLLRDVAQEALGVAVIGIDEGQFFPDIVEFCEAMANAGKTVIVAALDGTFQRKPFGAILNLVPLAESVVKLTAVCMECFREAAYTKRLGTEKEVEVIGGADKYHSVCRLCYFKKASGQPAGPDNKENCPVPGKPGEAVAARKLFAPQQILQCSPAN
Chain of UniProt P84103 (P84103 whole entry, looked up): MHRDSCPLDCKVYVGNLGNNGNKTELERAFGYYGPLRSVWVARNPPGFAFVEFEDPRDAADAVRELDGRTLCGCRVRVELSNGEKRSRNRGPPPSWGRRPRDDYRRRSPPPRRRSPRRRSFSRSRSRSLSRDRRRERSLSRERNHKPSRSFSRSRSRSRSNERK

Compound in the first assay: Cc1cc(SCc2sc(-c3ccc(C(F)(F)F)cc3)nc2C)ccc1OCC(=O)O
Kind of assay: log2 fold change, soluble protein after heating vs DMSO (PISA); higher = thermal stabilisation; K562 cells, 10 uM, 30 min; active = over 0.2 and 3.5 SD of the protein, either way, in both replicates (recomputed). In short, it runs like this:
(§1)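 K562 cells at 2×10^6 cells/mL were exposed to 10 μM compound for 30 min, then aliquots were heated for 3 min across 48°C-58°C, pooled, and extracted in PBS containing 0.5% NP-40 at 4°C. The supernatant after 21,000xg for 90 min was taken as soluble protein and measured by TMTpro 16plex LC-MS/MS with channel sums equalised. Thermal stability is reported relative to control samples, with values from duplicates. Fold changes are given on a log2 scale.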
For STAT5B (UniProt P51692), the log2 fold change was 0.097 (inactive).
With STAT3 (UniProt P40763), the log2 fold change is 0.088 (inactive).
As for STAM2 (UniProt O75886), the log2 fold change was 0.028 (inactive).
With TIAL1 isoform 2 (UniProt Q01085), the log2 fold change is 0.046 (inactive).
For SLC38A9 (UniProt Q8NBW4), the log2 fold change is -0.058 (inactive).
Regarding STAT5A (UniProt P42229), the log2 fold change is 0.14 (inactive).
As for SNX5 (UniProt Q9Y5X3), the log2 fold change is 0.036 (inactive).
Consider SMARCE1 (UniProt Q969G3), for which the log2 fold change is 0.135 (inactive).
Turning to SRSF3 (UniProt P84103), the log2 fold change was -0.024 (inactive).
Turning to SMC5 (UniProt Q8IY18), the log2 fold change is 0.017 (inactive).
SNX1 (UniProt Q13596): the log2 fold change was 0.049 (inactive).
On the same count and under the same terms, to TARBP1 (UniProt Q13395) belongs 0.038 (inactive); to STX17 (UniProt P56962), 0.001 (inactive); to SMARCAD1 isoform 2 (UniProt Q9H4L7), 0.15 (inactive).
On to TIMM10 (UniProt P62072), for which the log2 fold change was 0.027 (inactive).
Consider SPCS2 (UniProt Q15005), for which the log2 fold change was -0.013 (inactive).
In the case of SMAP2 (UniProt Q8WU79), the log2 fold change was 0.096 (inactive).
Take TK1 (UniProt P04183): the log2 fold change is -0.03 (inactive).
As for TIMM44 (UniProt O43615), the log2 fold change was 0.091 (inactive).
TIMM29 (UniProt Q9BSF4): the log2 fold change was 0.02 (inactive).
SRI (UniProt P30626): the log2 fold change is 0.066 (inactive).
Turning to SORT1 (UniProt Q99523), the log2 fold change is -0.066 (inactive).
On the same count and under the same terms, to SLC7A6 (UniProt Q92536) belongs -0.041 (inactive).
SYF2 (UniProt O95926): the log2 fold change was -0.078 (inactive).
For the target STK25 (UniProt O00506), the log2 fold change was -0.001 (inactive).
In the case of SYMPK (UniProt Q92797), the log2 fold change is 0.235 (inactive).
In the case of SP1 (UniProt P08047), the log2 fold change is 0.023 (inactive).
SSB (UniProt P05455): the log2 fold change was 0.003 (inactive).
On the same count and under the same terms, the value for STARD3NL (UniProt O95772) was -0.058 (inactive); that for SPG21 (UniProt Q9NZD8) was 0.052 (inactive); that for SRP68 (UniProt Q9UHB9) was 0.112 (inactive).
Turning to TJP2 isoform 7 (UniProt Q9UDY2), the log2 fold change is 0.071 (inactive).
For SPPL2B (UniProt Q8TCT7), the log2 fold change was -0.022 (inactive).
Regarding SRSF7 (UniProt Q16629), the log2 fold change was -0.025 (inactive).
Same read-out and setting: to SNW1 (UniProt Q13573) belongs -0.045 (inactive).
For the target TBC1D23 (UniProt Q9NUY8), the log2 fold change was 0.028 (inactive).
Take SLC30A7 (UniProt Q8NEW0): the log2 fold change is -0.007 (inactive).

Compound in a further assay: Cc1ccc(-n2nc(C(C)(C)C)cc2NC(=O)Nc2ccc(OCCN3CCOCC3)c3ccccc23)cc1 [doramapimod]
The description is as above. In short, it runs like this:
as §1
On to STAT5B (UniProt P51692), for which the log2 fold change was -0.09 (inactive).
With STAT3 (UniProt P40763), the log2 fold change was -0.009 (inactive).
STAM2 (UniProt O75886): the log2 fold change is -0.022 (inactive).
TIAL1 isoform 2 (UniProt Q01085): the log2 fold change was -0.054 (inactive).
For SLC38A9 (UniProt Q8NBW4), the log2 fold change is 0.067 (inactive).
As to STAT5A (UniProt P42229), the log2 fold change was -0.047 (inactive).
On the same count and under the same terms, the value for SNX5 (UniProt Q9Y5X3) was -0.019 (inactive); that for SMARCE1 (UniProt Q969G3) was 0.052 (inactive).
For SRSF3 (UniProt P84103), the log2 fold change is -0.019 (inactive).
The same measure, in the same setting: to SMC5 (UniProt Q8IY18) belongs 0.015 (inactive).
Same read-out and setting: to SNX1 (UniProt Q13596) belongs -0.009 (inactive); to TARBP1 (UniProt Q13395), -0.004 (inactive); to STX17 (UniProt P56962), 0.031 (inactive).
Take SMARCAD1 isoform 2 (UniProt Q9H4L7): the log2 fold change was -0.058 (inactive).
Still for that read-out and setting: the value for TIMM10 (UniProt P62072) was 0.021 (inactive); that for SPCS2 (UniProt Q15005) was 0.047 (inactive).
Take SMAP2 (UniProt Q8WU79): the log2 fold change is -0.047 (inactive).
Take TK1 (UniProt P04183): the log2 fold change is -0.013 (inactive).
With TIMM44 (UniProt O43615), the log2 fold change was -0.035 (inactive).
As to TIMM29 (UniProt Q9BSF4), the log2 fold change is 0.185 (inactive).
For SRI (UniProt P30626), the log2 fold change is -0.032 (inactive).
As for SORT1 (UniProt Q99523), the log2 fold change was -0.042 (inactive).
Consider SLC7A6 (UniProt Q92536), for which the log2 fold change is 0.001 (inactive).
As to SYF2 (UniProt O95926), the log2 fold change was 0.022 (inactive).
As to STK25 (UniProt O00506), the log2 fold change was 0.019 (inactive).
Turning to SYMPK (UniProt Q92797), the log2 fold change was -0.09 (inactive).
On the same count and under the same terms, the value for SP1 (UniProt P08047) was 0.036 (inactive); that for SSB (UniProt P05455) was 0.013 (inactive); that for STARD3NL (UniProt O95772) was 0.063 (inactive).
As for SPG21 (UniProt Q9NZD8), the log2 fold change is 0.091 (inactive).
Consider SRP68 (UniProt Q9UHB9), for which the log2 fold change is 0.029 (inactive).
For TJP2 isoform 7 (UniProt Q9UDY2), the log2 fold change is 0.068 (inactive).
As for SPPL2B (UniProt Q8TCT7), the log2 fold change was 0.01 (inactive).
Still for that read-out and setting: to SRSF7 (UniProt Q16629) belongs 0.073 (inactive).
Consider SNW1 (UniProt Q13573), for which the log2 fold change was 0 (inactive).
In the case of TBC1D23 (UniProt Q9NUY8), the log2 fold change was -0.027 (inactive).
Still for that read-out and setting: the value for SLC30A7 (UniProt Q8NEW0) was -0.057 (inactive).

The record behind these values is the supplement of paper PMC10849652.
